Pf growth 48h: P. falciparum growth inhibition at 48 hours (one generation). P. falciparum luciferase growth in erythrocytes, 48 h. Potency, µM (highest dose often 28.7 µM), for inactives: top-dose activity change, negative = inhibition, usual class: inhibitors. 310,000 tested, 5.9% active; further: on the % scale 0 is the no-effect control and ±100 the full control effect
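Compounds are pin-transferred into medium, infected erythrocytes (2% hematocrit, 0.1% parasitemia final) are added, and plates sit one parasite generation at 37 C in 5% CO2. Detection reagent is then added and luminescence measured.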
Pf growth 96h: P. falciparum growth inhibition at 96 hours. P. falciparum luciferase reporter growth, 96 h. 320,000 tested, 6.9% active. AID 504834. Potency, µM (top dose mostly 28.7 µM), for the others: top-dose activity change, negative = inhibition, usual class: inhibitors; further: on the % scale 0 is the no-effect control and ±100 the full control effect
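96 h incubation, 37 C, 5% CO2, of luciferase-reporter P. falciparum-infected RBCs (2% hematocrit, 0.05% parasitemia final) with test compounds; endpoint luminescence.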
SARS PLP yeast: SARS-CoV PLP inhibition in yeast. S. cerevisiae expressing SARS-CoV PLpro, growth rescue. Potency, µM (titrated, usually from 32.9 µM), for the others: top-dose activity, positive = growth rescue, actives largely listed as activators. 330,000 tested, 0.19% active. AID 485353; calls by dose curve; further: 0% is about no effect; nearly all actives have a fitted effect of over 55% in size
AMA1-RON2 inh: disrupts binding of P. falciparum AMA1 to RON2; 360,000 tested, 0.2% active; AlphaScreen AMA1-biotinylated RON2 peptide binding; Potency, µM (doses to about 58.2 µM), for inactives: top-dose activity change, negative = inhibition, most hits filed as inhibitors; AID 720542;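 further: 0% = vehicle wells and -100% = peptide control; nearly all actives have a fitted effect of over 45% in size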
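AMA1 (3D7) with his tag at 25 nM final met compounds first, then biotinylated RON2 peptide at 25 nM; detection used donor plus acceptor beads, 10 µg/mL apiece, read by AlphaScreen after 30 min at room temperature.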
Starred values were filed as active, the others as inactive; i = inactive; ? = inconclusive; nt = no result shown; [ ] = dose if it differs, or a comment. This is a sample that favours compounds with a hit; in the whole collection about 9.4% have one here. Unless noted, the call rests on the fitted dose curve; in most records, active means well fitted curve in the direction sought with a large enough effect; inconclusive means small, poorly fitted or top-dose-only effect, or another doubt; inactive means no such curve, though single readings can be large; an effect the other way counts as inactive or inconclusive. Potency means the concentration at half of the fitted maximal effect.

SMILES | Pf growth 48h | Pf growth 96h | SARS PLP yeast | AMA1-RON2 inh
CC(Sc1nc(-c2ccccc2)cc(C(F)(F)F)n1)C(=O)N1CCCC1 (configuration not stated) | 3% | ? | -7% | 5%
Oc1ccc(Nc2nc(-c3cccs3)cs2)cc1 | 34% | 32% | -3% | 13%
CCCCOc1ccc(N2CC(C(=O)NCCc3ccc(OC)c(OC)c3)CC2=O)cc1 (configuration not stated) | -15% | 12µM* | 0% | -5%
CCCCCCCCCCCCCC[n+]1ccc(C)cc1 | 0.85µM* | 0.85µM* | nt | nt
COc1ccc([N+](=O)[O-])cc1NCc1c(F)cccc1F | nt | nt | nt | 9%
CN1CC(=O)N2C(Cc3c([nH]c4ccccc34)[C@H]2c2ccc3c(c2)OCO3)C1=O (some centres not stated) | -6% | ? | nt | nt
CC1(C)CC(=O)C2=C(C1)N(c1ccc(F)cc1)C(=O)CC2c1ccsc1 (configuration not stated) | nt | 3.3µM* | 0% | 0%
O=C(Nc1cccc(S(=O)(=O)N2CCOCC2)c1)C1CCCN(C(=O)c2ccc(Cl)cc2)C1 (configuration not stated) | ? | 10µM* | 5% | -10%
O=C(C(=O)N1CCOCC1)c1cn(Cc2ccc(F)cc2)c2ccccc12 | -6% | -14% | 0% | 1%
O=C(Nc1cc(N2CCOCC2)ncn1)c1ccc(F)cc1 | 101% | ? | -1% | 255%
CCOc1ccccc1C1C2=C(COC2=O)Nc2cc3c(cc21)OCO3 (configuration not stated) | ? | 10µM* | -1% | -16%
CCN(CC)CCn1c2ccccc2c2cnc(N)c(C#N)c21 | 2.6µM* | 2.6µM* | 5% | 2%
Oc1ccc(Cn2ccnc2)c2cccnc12 | 3.7µM* | 18% | 2% | -85%
COc1ccc(S(=O)(=O)N(C)c2ccc(C(=O)N3CCN(c4ccccc4)CC3)cc2)cc1OC | 15µM* | ? | 5% | -19%
Cc1ccnc(NC(=O)Nc2ccc3c(c2)OCO3)c1 | i | 23% | -5% | 3%
CCC(=O)N1CCCc2cc(S(=O)(=O)CCC(=O)Nc3ccccc3C)ccc21 | -25% | 5.9µM* | 1% | -4%
C=CCCCCCCCCc1nc(SCC(=O)O)n[nH]1 | 7% | 14% | 0% | 5%
CCC(=O)N1CCc2cc(S(=O)(=O)CCC(=O)NC3CCCCC3)ccc21 | -7% | 2.6µM* | 1% | 0%
CCn1nc(C)c(CN2CCCC(C(=O)c3cccc(OC(C)C)c3)C2)c1C (configuration not stated) | -22% | 20% | -2% | -5%
CC(=O)OC1C[C@H](O[C@@H]2C(O)C[C@H](O[C@@H]3C(O)C[C@@H](OC4CC[C@]5(C)C(CCC6C5CC(O)[C@@]5(C)C(C7=CC(=O)OC7)CC[C@@]65O)C4)OC3C)OC2C)O[C@H](C)[C@H]1O[C@H]1OC(CO)C(O)C(O)C1O (some centres not stated) | 8.5µM* | 4.8µM* | nt | nt
COc1cc2c(cc1OC)C1O[C@](c3ccsc3)(C2)OC2=C1C(=O)CC(C)(C)C2 | ? | ? | -7%[6.58 µM] | nt
CN[C@@H]1CC[C@H](c2ccc(Cl)c(Cl)c2)c2ccccc21 | nt | nt | -4% | nt
COCC(=O)N1CCC(Oc2ccc(C(=O)NCc3cc(C)no3)cc2)CC1 | 8% | 4.1µM* | ? | 18%
Cc1sc2ncnc(SCC(=O)N3CCCC3)c2c1C | -18% | -22% | 0% | -3%
CCn1c(=NC(=O)CS(=O)(=O)c2ccc(F)cc2)sc2cccc(OC)c21 | 12µM* | ? | nt | -1%
SMILES | Pf growth 48h | Pf growth 96h | SARS PLP yeast | AMA1-RON2 inh
COc1ccc(OCC(=O)N2CCN(c3nnc(-c4ccc(C)cc4)c4ccccc34)CC2)cc1 | ? | ? | -2% | -27%
O=[N+]([O-])c1cc(CSC2=NCCN2)ccc1O | 3% | 24% | 0% | 0%
CCOc1cc(-c2noc(N)c2C(=O)OC)cc(OCC)c1OCC | -14% | 12µM* | -4% | 14%
COCCN=c1scc(-c2ccc3c(c2)NC(=O)CO3)n1/N=C(\C)c1ccc(O)cc1 | 10µM* | ? | 1% | 4%
O=C(c1ccncc1)c1nccn1-c1ccccn1 | -6% | 13µM* | 5% | -3%
CCCOc1ccc(C=Nc2ccc(OC)c(S(=O)(=O)N3CCOCC3)c2)c(O)c1 | 62% | 27% | 7% | 35%
CCC(=O)N1CCc2cc(S(=O)(=O)CCC(=O)N3CCc4ccccc4C3)ccc21 | -24% | 12µM* | -1% | -10%
O=C(CSc1nc2ccccc2c(=O)n1-c1ccc(F)cc1)Nc1ccc(Cl)c(S(=O)(=O)N2CCOCC2)c1 | 9.3µM* | 5.9µM* | -5% | -10%
COc1cc(C(=O)OC2CCCCC2=O)cc(OC)c1C (configuration not stated) | nt | ? | 19% | -28%
COc1cc2c(cc1OC)C(c1ccccc1[N+](=O)[O-])=NCC2 | nt | nt | nt | -5%
Cc1ccc(C(=O)Nc2ccc(N3CCCC3)cc2)cc1 | 288% | 154% | 1% | -2%
Cc1c(C(=O)NCc2ccc3c(c2)OCO3)oc2ccc(S(=O)(=O)N3CCCCCC3)cc12 | 13µM* | ? | nt | -5%
O=C1C2CCN(CC2)C1Cc1ccc(OCc2ccccc2)cc1 (configuration not stated) | 0% | 24% | 0% | -6%
Cc1ccc(C)c(NC(=S)N2CCC(NC(=O)c3ccco3)CC2)c1 | 1% | 47% | 5% | 10%
CCN1CCN(C(CNS(=O)(=O)c2ccc(OC)c(C)c2)c2cccnc2)CC1 (configuration not stated) | -5% | 15µM* | -1% | 11%
C=C(C)Cc1c(C)c(C#N)c2nc3ccccc3n2c1NCCCN(C)C | ? | 9.3µM* | -1% | 12%
CC(C)COc1ccc(CN=C(N)N=C(N)N)cc1Cl | 2.9µM* | ? | -6% | 75%
CCN(CC)c1ccc(NS(=O)(=O)c2ccc(-c3ccc(=O)[nH]n3)o2)c(C)c1 | ? | -4% | 5% | -10%
CCOc1ccc2c(c1)-c1c(ssc1=S)C(C)(C)N2C(=O)CSC1=NCCS1 | ? | 1.7µM* | 6% | 10µM*
Cc1cc(C)cc(NC(=O)Cn2c(=O)oc3cc(S(=O)(=O)N4CCC(C)CC4)ccc32)c1 | nt | 12µM* | 0% | 14%
O=C(Cn1c(=O)oc2ccc(Cl)cc21)NC1CCCCC1 | -23% | 9.3µM* | -3% | 3%
O=C(Cn1c(=O)c2c(ncn2Cc2ccccc2)n(Cc2ccccc2)c1=O)N1CCCC1 | ? | ? | 3% | 5%
CCCCCCCNC(=O)C1(CC2CC(c3cccc(Br)c3)=NO2)CCNCC1 (configuration not stated) | ? | 12µM* | -1% | -9%
NC(=O)c1cc(S(=O)(=O)Nc2ccc(OC(F)(F)F)cc2)cs1 | 13µM* | ? | 0% | -9%
N#CC1=C(N)N=C(SCc2cccc3ccccc23)C(C(N)=O)C12CCCCC2 (configuration not stated) | nt | 12µM* | -13% | -5%
SMILES | Pf growth 48h | Pf growth 96h | SARS PLP yeast | AMA1-RON2 inh
CC1=C(C(=O)OCCNC(=O)c2ccccc2O)C(c2ccccc2[N+](=O)[O-])C(C(=O)OCC2CCCO2)=C(C)N1 (configuration not stated) | ? | 5.2µM* | -8% | ?
COc1ccc(NS(=O)(=O)c2cc(NC(=O)C3CC3)ccc2N2CCCCC2)cc1 | -27% | 10µM* | -3% | 11%
Cc1ccccc1Nc1cc(=O)oc2ccccc12 | nt | 13µM* | 3%[6.58 µM] | 13%
CCc1ccc(-c2cc(C(=O)N/N=C/c3ccccn3)[nH]n2)cc1 | ? | -17% | -5% | 68%
CNC(=O)COc1coc(CN2CCN(c3ccccc3F)CC2)cc1=O | 10% | ? | 4% | 18%
CS(=O)(=O)N(CC(=O)N1CCc2ccccc2C1)c1cccc(F)c1 | -2% | 2% | 3% | -5%
COc1ccc(N2CCN(C(=O)C3Cc4ccccc4CN3C(=O)c3ccccc3)CC2)cc1 (configuration not stated) | ? | ? | -1% | -29%
COC(=O)c1ccc(Oc2nc(N(C)C)nc(N3CCOCC3)n2)cc1 | 24% | 49% | 3% | -27%
Cc1ccc(NC(=O)c2cccc(S(=O)(=O)N(C)c3ccccc3)c2)cc1S(=O)(=O)N1CCOCC1 | ? | 12µM* | -4% | -21%
Cc1ccc(NC(=O)C2CCCC2)c(Br)c1 | nt | nt | nt | 6%

Screening results deposited in PubChem BioAssay by National Center for Advancing Translational Sciences (NCATS).
